# Where “and” joins values, the source holds several entries; their conditions need not be identical. Identical values can stand only once. Records with an inconclusive call do not appear. Calls of active or inactive are those of the source. The calls were made as follows, unless noted: active = hit-call score of the fitted dose curve at least 0.9, where 1 is the maximum; inconclusive = response in the unintended direction; inactive = score below 0.9.
# Columns and labels:
# [1] = TOX21_p53_BLA_p2_viability: Viability Assessment in the Tox21 HCT-116 p53 Agonism Beta-lactamase Assay, Phase 2 (AID 2283591);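 also: compound exposure lasted 16 h at 37 °C; actives lower the ATP signal meaning cytotoxicity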
# Outline: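 HCT-116 p53-bla cells (4000/well) rested 5 h at 37C, then received compounds in DMSO (217-fold dilution) for 16 h at 37C, 5% CO2. After the CCF4 read, CellTiter-Glo was added; ATP luminescence was read after 30 min at room temperature.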
# [2] = target: Cellular tumor antigen p53 (Homo sapiens) (UniProt P04637); assay: TOX21_p53_BLA_p2_ratio: Tox21 HCT-116 p53 Agonism Beta-lactamase Assay, Ratio, Phase 2 (AID 2283592)
# Outline: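 HCT116 cells carrying a p53-responsive beta-lactamase reporter were plated, incubated 5 h at 37C, then dosed with compounds in DMSO (217-fold dilution) for 16 h. CCF4-AM substrate was added for 2 h at room temperature; the 460/530 nm emission ratio gave gain-of-signal activity relative to DMSO.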
# [3] = TOX21_p53_BLA_p3_viability: Viability Assessment in the Tox21 HCT-116 p53 Agonism Beta-lactamase Assay, Phase 3 (AID 2283593);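 also: cells exposed to compound for 16 h before reading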
# Outline: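 HCT-116 cells (4000/well) rested 5 h at 37C, then got DMSO compounds by pin tool (217-fold dilution) for 16 h at 37C, 5% CO2. After the bla read, CellTiter-Glo was added and luminescence read at 30 min, room temperature.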
# [4] = target: Cellular tumor antigen p53 (Homo sapiens) (UniProt P04637); assay: TOX21_p53_BLA_p3_ratio: Tox21 HCT-116 p53 Agonism Beta-lactamase Assay, Ratio, Phase 3 (AID 2283596)
# Outline: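 HCT116 p53-bla cells (4000/well) given compound in DMSO (217-fold dilution) after 5 h, incubated 16 h at 37C. CCF4-AM substrate 2 h at room temperature; 460/530 nm emission ratio, gain fitted against DMSO.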
# [5] = TOX21_p53_BLA_p4_viability: Viability Assessment in the Tox21 HCT-116 p53 Agonism Beta-lactamase Assay, Phase 4 (AID 2283597);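 also: hits lower the luminescence signal meaning cytotoxicity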
# Outline: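 HCT116 p53-bla cells (4000/well) rested 5 h at 37C, then received compounds in DMSO (217-fold dilution) for 16 h at 37C, 5% CO2. CellTiter-Glo was added after the CCF4-AM read, and luminescence was read after 30 min at room temperature.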
# [6] = target: Cellular tumor antigen p53 (Homo sapiens) (UniProt P04637); assay: TOX21_p53_BLA_p5_ratio: Tox21 HCT-116 p53 Agonism Beta-lactamase Assay, Ratio, Phase 5 (AID 2283599)
# Outline: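 HCT-116 cells carrying a p53-inducible beta-lactamase reporter were seeded at 4000 cells/well and dosed after 5 h with compound in DMSO (217-fold dilution). After 16 h at 37C, CCF4-AM substrate was added for 2 h, and the 460/530 nm emission ratio was scored as gain-of-signal versus DMSO.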
# [7] = TOX21_p53_BLA_p5_viability: Viability Assessment in the Tox21 HCT-116 p53 Agonism Beta-lactamase Assay, Phase 5 (AID 2283600)
# Outline: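 Cells were plated at 4000/well, rested 5 h at 37C, then given compounds in DMSO (217-fold dilution) for 16 h at 37C, 5% CO2. Following the CCF4-AM beta-lactamase read, CellTiter-Glo was added and luminescence was read after 30 min at room temperature.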
# [8] = target: Cellular tumor antigen p53 (Homo sapiens) (UniProt P04637); assay: TOX21_p53_BLA_p4_ratio: Tox21 HCT-116 p53 Agonism Beta-lactamase Assay, Ratio, Phase 4 (AID 2283601)
# Outline: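 HCT116 cells carrying an inducible beta-lactamase reporter were plated at 4000 cells/well, rested 5 h, then exposed to compounds in DMSO (217-fold dilution) for 16 h at 37C. CCF4-AM substrate was loaded 2 h at room temperature; 460/530 nm emission ratio scored gain-of-signal versus DMSO.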
# [9] = target: THRA (gene 7067) (UniProt P10827); assay: TOX21_TRA_COA_Antagonist_Followup_ratio: Tox21 Thyroid Hormone Receptor alpha Antagonism through Coactivator Recruitment Follow-Up Assay, Ratio (AID 2283953)
# Outline: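 520:495 nm emission ratio (excitation 340 nm) reports fluorescein-SRC-2 peptide recruitment to GST-TRα LBD by TR-FRET with Tb anti-GST antibody. Values were normalized to DMSO (0%) and T3 control wells (100%); loss of signal indicated antagonism.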
# [10] = target: THRB (gene 7068) (UniProt P10828); assay: TOX21_TRB_BLA_Antagonist_Followup_ratio: Tox21 Thyroid Hormone Receptor beta Antagonism Beta-lactamase (BLA) Follow-Up Assay, Ratio (AID 2283958)
# Outline: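 HEK293T TRb-bla (GAL4 DBD + hTRβ LBD), 2% cs-FBS phenol red-free DMEM, 5 h attach; cpds 11-pt triplicate, 18 h 37C; CCF4-AM 2 h RT; 460/530 ratio vs DMSO; CellTiter-Glo viability same wells.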
# [11] = TOX21_TRB_BLA_Antagonist_Followup_viability: Viability Assessment in the Tox21 Thyroid Hormone Receptor beta Antagonism Beta-lactamase (BLA) Follow-Up Assay (AID 2283961)
# Outline: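 HEK293T cells stably expressing GAL4-DBD/human TRβ-LBD with UAS-bla reporter, 3,000 cells/well in phenol red-free DMEM, 2% charcoal-stripped FBS. Compounds at 11 concentrations in triplicate, 18 h at 37C/5% CO2; viability by CellTiter-Glo luminescence after 30 min at room temperature.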
# [12] = target: THRB (gene 7068) (UniProt P10828); assay: TOX21_TRB_COA_Antagonist_Followup_ratio: Tox21 Thyroid Hormone Receptor beta Antagonism through Coactivator Recruitment Follow-Up Assay, Ratio (AID 2283967)
# Outline: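 Cell-free TR-FRET coactivator recruitment with GST-tagged TRβ LBD (5.0 nM) and fluorescein-labeled SRC-2 peptide (200 nM) detected by terbium anti-GST antibody (2 nM). The 520:495 nm emission ratio was normalized to DMSO (0%) and T3 (100%).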
# [13] = target: Retinoic acid receptor RXR-alpha (Homo sapiens) (UniProt P19793); assay: TOX21_TR_RXR_BLA_Antagonist_Followup_ratio: Tox21 Thyroid Hormone Receptor beta Retinoid X Receptor alpha (RXRa) Antagonism Beta-lactamase (BLA) Follow-Up Assay, Ratio (AID 2283972)
# Outline: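 RXRa-UAS-bla HEK293T cells in phenol red-free DMEM with 2% charcoal-stripped FBS; compounds at 11 concentrations in triplicate, 16 h at 37C. LiveBLAzer FRET-B/CCF4-AM substrate 2 h at room temperature; read as 460:530 nm ratio versus DMSO.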
# [14] = CCTE_Harrill_HTTr_Viability_MCF7: CCTE's 6-hour Cell Viability Assessment for the High-Throughput Transcriptomics (HTTr) Platform, in MCF-7 cells cultured in DMEM + 10% fetal bovine serum, Harrill Lab (AID 2284010; active = hit-call score of the fitted dose curve at least 0.9, where 1 is the maximum; inactive = score below 0.9)
# Outline: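 Cells were dosed with chemicals in an eight-point dilution series, imaged 6 hours later for propidium iodide uptake, and the endpoint was analyzed by bidirectional fitting against DMSO as negative control.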
# [15] = CCTE_Harrill_HTTr_Apoptosis_MCF7: CCTE's 6-hour Apoptosis Assessment for the High-Throughput Transcriptomics (HTTr) Platform, in MCF-7 cells cultured in DMEM + 10% fetal bovine serum, Harrill Lab (AID 2284011; active = hit-call score of the fitted dose curve at least 0.9, where 1 is the maximum; inactive = score below 0.9)
# Outline: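 MCF-7 cells in DMEM + 10% fetal bovine serum were exposed to chemicals for 6 hours over an eight-point dilution series. Caspase-3/7 activation was imaged by high content imaging with CellEvent Caspase 3/7 Green; bidirectional fitting used DMSO as baseline.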
# [16] = CCTE_Harrill_HTTr_CellCount_MCF7: CCTE's Cell Proliferation Assessment for the High-Throughput Transcriptomics (HTTr) Platform, Harrill Lab (AID 2284012);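 also: count of Hoechst-stained nuclei per well by high-content imaging in MCF-7 cells; cells exposed to compound for six hours; intended direction is loss of nuclei count meaning fewer cells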
# Outline: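 Chemicals in eight-point dilution series are added to MCF-7 cells for six hours, nuclei are stained with Hoechst and imaged, and per-well nuclei counts are fitted in both directions relative to DMSO controls.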
# Sequence of Cellular tumor antigen p53 (Homo sapiens) (P04637 whole entry, looked up): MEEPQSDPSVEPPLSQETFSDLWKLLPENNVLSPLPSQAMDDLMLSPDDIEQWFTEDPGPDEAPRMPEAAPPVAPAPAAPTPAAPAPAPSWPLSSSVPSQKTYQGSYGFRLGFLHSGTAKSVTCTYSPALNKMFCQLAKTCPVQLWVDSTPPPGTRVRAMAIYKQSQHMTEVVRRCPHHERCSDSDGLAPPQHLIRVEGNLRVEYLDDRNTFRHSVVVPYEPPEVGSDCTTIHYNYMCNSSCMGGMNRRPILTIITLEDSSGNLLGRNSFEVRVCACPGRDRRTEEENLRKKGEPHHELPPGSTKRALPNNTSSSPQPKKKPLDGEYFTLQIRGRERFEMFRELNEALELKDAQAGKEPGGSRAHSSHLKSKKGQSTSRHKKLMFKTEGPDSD
# Sequence of THRB (gene 7068) (P10828 whole entry, looked up, the tested form may be a part): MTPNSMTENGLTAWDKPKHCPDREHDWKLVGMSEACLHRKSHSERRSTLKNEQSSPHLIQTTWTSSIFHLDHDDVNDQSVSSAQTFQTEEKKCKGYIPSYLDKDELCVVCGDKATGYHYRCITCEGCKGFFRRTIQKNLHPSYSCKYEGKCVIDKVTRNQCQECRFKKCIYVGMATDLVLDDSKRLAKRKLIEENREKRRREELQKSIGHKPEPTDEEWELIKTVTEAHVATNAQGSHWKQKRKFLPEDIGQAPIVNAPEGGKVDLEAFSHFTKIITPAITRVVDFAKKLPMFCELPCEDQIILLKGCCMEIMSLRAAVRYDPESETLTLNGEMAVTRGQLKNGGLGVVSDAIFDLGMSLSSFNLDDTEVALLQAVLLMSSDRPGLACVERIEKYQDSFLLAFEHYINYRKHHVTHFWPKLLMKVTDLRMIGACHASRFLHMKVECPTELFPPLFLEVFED
# Sequence of Retinoic acid receptor RXR-alpha (Homo sapiens) (P19793 whole entry, looked up): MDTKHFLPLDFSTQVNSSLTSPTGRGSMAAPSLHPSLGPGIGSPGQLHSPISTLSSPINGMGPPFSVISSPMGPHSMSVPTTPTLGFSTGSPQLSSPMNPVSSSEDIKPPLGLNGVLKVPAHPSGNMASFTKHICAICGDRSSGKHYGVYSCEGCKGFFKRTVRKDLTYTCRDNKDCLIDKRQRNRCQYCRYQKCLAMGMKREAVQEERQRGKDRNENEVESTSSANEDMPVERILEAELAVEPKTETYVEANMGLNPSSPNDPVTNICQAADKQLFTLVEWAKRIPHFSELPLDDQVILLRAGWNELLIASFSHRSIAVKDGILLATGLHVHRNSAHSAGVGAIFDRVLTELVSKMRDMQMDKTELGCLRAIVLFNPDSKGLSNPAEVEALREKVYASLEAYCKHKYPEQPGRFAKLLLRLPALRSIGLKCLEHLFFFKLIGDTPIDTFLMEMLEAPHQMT
# Sequence of THRA (gene 7067) (P10827 whole entry, looked up, the tested form may be a part): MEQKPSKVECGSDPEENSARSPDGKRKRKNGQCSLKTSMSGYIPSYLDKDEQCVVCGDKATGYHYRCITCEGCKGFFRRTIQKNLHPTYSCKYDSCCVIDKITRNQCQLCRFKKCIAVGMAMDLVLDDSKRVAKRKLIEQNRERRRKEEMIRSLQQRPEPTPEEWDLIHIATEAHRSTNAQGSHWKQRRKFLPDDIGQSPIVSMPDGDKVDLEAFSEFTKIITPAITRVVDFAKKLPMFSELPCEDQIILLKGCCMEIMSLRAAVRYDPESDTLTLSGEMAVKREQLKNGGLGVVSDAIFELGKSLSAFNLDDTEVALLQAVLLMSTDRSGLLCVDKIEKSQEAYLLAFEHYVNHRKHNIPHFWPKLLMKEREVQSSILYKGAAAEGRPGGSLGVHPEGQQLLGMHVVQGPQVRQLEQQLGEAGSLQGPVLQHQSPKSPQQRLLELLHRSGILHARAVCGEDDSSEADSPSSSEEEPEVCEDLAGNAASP
SMILES,outcome [1],AC50 [2],outcome [3],AC50 [4],outcome [5],AC50 [6],outcome [7],AC50 [8],outcome [9],AC50 [10],outcome [11],outcome [12],outcome [13],outcome [2],outcome [4],outcome [6],outcome [14],outcome [15],outcome [16]
COC(=O)Nc1nc2ccc(Sc3ccccc3)cc2[nH]1,inactive,99.9 nM (active) and 139 nM (active),inactive,163 nM (active) and 98.8 nM (active),inactive,161 nM (active) and 97.3 nM (active),inactive,122 nM (active) and 96.1 nM (active),inactive,868 nM (active),inactive,inactive,inactive,,,,,,
CN(C)CCOC(=O)COc1ccc(Cl)cc1,inactive,,inactive,,inactive,,inactive,,,,,,,inactive,inactive,inactive,inactive,inactive,inactive

# Reference: PubChem BioAssay (EPA / NIEHS)
